Screening data: PubChem BioAssay, National Center for Advancing Translational Sciences (NCATS)
An excerpt weighted towards active compounds, which were near 0.69% of everything screened.
PINK1 expr mod = modulators of PINK1 expression | PINK1 immunofluorescence, high-content cytometry, 24 h | Potency, µM (highest dose often 76.6 µM), for inactives: top-dose activation (PINK1 increase), most hits filed as activators | actives 0.2% (n = 410,000) | AID 624263; active means well fitted activation curve with a large enough effect; inconclusive means small, poorly fitted or top-dose-only effect; cell line not stated here; further: % of control where 0% means no effect; nearly all actives have a fitted effect of over 65% in size
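Stable cell line treated 24 h with compounds at 5 concentrations (CCCP controls), then fixed and immunostained for PINK1 plus nuclear and cell stains; PINK1 immunofluorescence quantified by laser-scanning microplate cytometry.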
Abeta rescue = A-beta toxicity reversal in yeast. yeast expressing A-beta42, growth rescue, OD600, 48 h; response scale: 0% DMSO, 100% iron-clioquinol control. Potency, µM (top dose mostly 46.1 µM), usual class: activators. actives 0.063% (n = 410,000). AID 1347071; further: nearly all actives have a fitted effect of over 55% in size
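Yeast growth medium received pinned compounds, then yeast cells expressing toxic A-beta were added; plates incubated at 30 C for 48 hr. Growth read as absorbance at 600 nm, normalized to DMSO and equimolar FeCl3 plus clioquinol controls.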
GRP78 ERSR act = inducers of ER stress response in human glioma cells; Potency, µM, without a hit: at the highest dose activation, actives largely listed as activators; actives 0.02% (n = 420,000); U87-MG GRP78 promoter luciferase reporter, 16 h; further: series mostly up to about 76 µM; % of control where 0% means no effect; nearly all actives have a fitted effect of over 35% in size
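ERSR induction read as luciferase luminescence (Bright-Glo, 10 min at room temperature) in stably transfected human U87-MG glioma cells exposed to compounds for 16 h, using GRP78 as sensor.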
Vif-A3G inh = inhibitors of Vif-APOBEC3G interaction. actives 0.076% (n = 410,000). HeLa A3G-eYFP + Vif (tagged APOBEC3G with the HIV-1 protein that degrades it), YFP fluorescence, overnight. Q9HC16. Potency, µM (doses to about 46.1 µM), for inactives: at the highest dose activity, negative = active, hits mostly inhibitors. AID 602310; further: on the % scale 0 is the no-effect control and ±100 the full control effect; nearly all actives have a fitted effect of over 60% in size
Target sequence (Q9HC16 whole entry, looked up): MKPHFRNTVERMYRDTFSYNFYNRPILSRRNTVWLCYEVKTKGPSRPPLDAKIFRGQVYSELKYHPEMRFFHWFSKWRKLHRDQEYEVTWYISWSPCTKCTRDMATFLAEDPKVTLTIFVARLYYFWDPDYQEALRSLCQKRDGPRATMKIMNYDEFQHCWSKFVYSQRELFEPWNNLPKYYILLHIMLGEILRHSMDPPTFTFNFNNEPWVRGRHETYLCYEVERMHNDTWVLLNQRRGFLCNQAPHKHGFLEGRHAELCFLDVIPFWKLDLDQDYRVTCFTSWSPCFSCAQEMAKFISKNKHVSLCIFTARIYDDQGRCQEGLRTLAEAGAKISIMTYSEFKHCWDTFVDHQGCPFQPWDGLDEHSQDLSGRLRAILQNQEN
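HeLa cells stably expressing Vif and C-terminally eYFP-tagged A3G, seeded overnight at 37 deg C, then exposed to compound by pintool overnight at 37 deg C. Rise in yellow fluorescence (Ex 488/Em 500-530, Acumen) marks blocked Vif-driven A3G degradation.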
Vif-APOBEC3F blk = Vif-A3F binding inhibition; actives 0.2% (n = 390,000); Potency, µM (series often up to 46.1 µM), for inactives: top-dose activity, negative = active; HeLa A3F-eYFP + Vif (tagged APOBEC3F with the HIV-1 protein that degrades it), YFP fluorescence increase; further: % of control where 0% means no effect; nearly all actives have a fitted effect of over 65% in size
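HeLa cells stably expressing Vif plus C-terminally eYFP-tagged A3F were seeded, incubated overnight at 37 deg C, dosed with compound, incubated overnight again at 37 deg C. Yellow fluorescence (Ex 488/Em 500-530) reported blocked Vif-mediated A3F-eYFP degradation.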
FUS yeast rescue = suppressors of FUS proteinopathy in yeast; S. cerevisiae FUS-expressing, growth rescue, OD600, 24 h; Potency, µM (doses to about 76.6 µM), usual class: activators; actives 0.24% (n = 390,000);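 further: plate controls were DMSO vehicle for no effect and reference control for full effect; nearly all actives have a fitted effect of over 55% in size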
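Toxicity suppression screen in FUS-yeast. Cells induced with 2% galactose, starting OD 0.005, treated 24hr at 30C with compounds at multiple final concentrations; growth by OD600.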
* marks the source's active call; other numbers are inactive results; [ ] = another dose, or the depositor's remark. Unless noted, the call rests on the fitted dose curve; in most records, active means well fitted curve in the direction sought with a large enough effect; inconclusive means small, poorly fitted or top-dose-only effect, or another doubt; inactive means no such curve, though single readings can be large; an effect the other way counts as inactive or inconclusive. Potency means the concentration at half of the fitted maximal effect.

What do the screens show for `Cc1cccc(Nc2nnc(SC/C(O)=C(\C#N)c3nc4ccccc4[nH]3)s2)c1`?
PINK1 expr mod: 0.6%; Abeta rescue: inactive; GRP78 ERSR act: 7.8%; Vif-A3G inh: -26.9%; Vif-APOBEC3F blk: 22.4µM*; FUS yeast rescue: inconclusive

How did Cc1ccc(CNC(=O)c2sc3nc(-c4ccc(F)cc4)ccc3c2N)cc1 do in these assays?
PINK1 expr mod: 1.8%; Abeta rescue: inactive; GRP78 ERSR act: 17.1%; Vif-A3G inh: -7.8%; Vif-APOBEC3F blk: -22.7%; FUS yeast rescue: 25.1µM*

How did Cc1cc(/C=C2\SC(=S)N(C)C2=O)c(C)n1-c1ccc(O)cc1 do in these assays?
PINK1 expr mod: inconclusive; Abeta rescue: inactive; GRP78 ERSR act: -14.6%; Vif-A3G inh: inconclusive; Vif-APOBEC3F blk: 25.1µM*; FUS yeast rescue: inactive

How did O=C(NCCC1=CCCCC1)C(=O)NCC(c1ccco1)N1CCN(c2ccccc2)CC1 (stereo not given) do in these assays?
PINK1 expr mod: 12.6µM*; Abeta rescue: inactive; GRP78 ERSR act: -4.3%; Vif-A3G inh: -0.6%; Vif-APOBEC3F blk: 3.4%; FUS yeast rescue: inactive

What do the screens show for `CN1CC=C2C(C#N)=C(N)C(C#N)(C#N)[C@H](c3cccs3)[C@H]2C1`?
PINK1 expr mod: inconclusive; Abeta rescue: inactive; GRP78 ERSR act: -3.2%; Vif-A3G inh: -11.2%; Vif-APOBEC3F blk: inconclusive; FUS yeast rescue: inactive

Results for CCOc1ccc(-c2nc(CSCC(=O)N3CCN(c4cccc(C(F)(F)F)c4)CC3)c(C)o2)cc1 ?
PINK1 expr mod: 1.4%; Abeta rescue: inactive; GRP78 ERSR act: -6.4%; Vif-A3G inh: 4.3%; Vif-APOBEC3F blk: -1.9%; FUS yeast rescue: 22.4µM*

What do the screens show for `Fc1ccc(/C=C/c2ccc3ccccc3n2)cc1`?
GRP78 ERSR act: -2.9%; Vif-A3G inh: 4.3%

What do the screens show for `Cc1ccc(CN2C[C@@H](Sc3nc(C)cc(C)n3)C[C@H]2C(=O)N2CCN(c3ccccc3F)CC2)cc1`?
PINK1 expr mod: -0.2%; GRP78 ERSR act: -4.7%

Results for COc1ccc2c(c1)OC(C)CN(CCNC(=O)c1cccc(N3CCNC3=O)c1)C2 (stereo not given) ?
PINK1 expr mod: 0.0%; GRP78 ERSR act: -2.5%

What do the screens show for `CC(/C=N/NC(=O)c1cc(-c2ccncc2)nc2ccccc12)=C\c1ccco1`?
PINK1 expr mod: 13.5%[38.3 µM]; Abeta rescue: inactive; GRP78 ERSR act: -3.0%; Vif-A3G inh: inconclusive; Vif-APOBEC3F blk: 1.5%; FUS yeast rescue: 28.2µM*

How did CCN1CC=C2C(C#N)=C(N)C(C#N)(C#N)[C@H](c3cccc(OC)c3OC)[C@H]2C1 do in these assays?
PINK1 expr mod: inconclusive; Abeta rescue: inactive; GRP78 ERSR act: -3.1%; Vif-A3G inh: 2.4%; Vif-APOBEC3F blk: -10.2%; FUS yeast rescue: inactive

How did O=S(=O)(Nc1nc2ccccc2nc1Nc1cccc(S(=O)(=O)N2CCCCC2)c1)c1ccccc1 do in these assays?
PINK1 expr mod: 25.1µM*; Abeta rescue: inactive; GRP78 ERSR act: -6.6%; Vif-A3G inh: inconclusive; Vif-APOBEC3F blk: 10µM*; FUS yeast rescue: inactive

What do the screens show for `NC(=S)c1cnn2c(-c3cccc(C(F)(F)F)c3)ccnc12`?
PINK1 expr mod: -1.5%; Abeta rescue: 6.31µM*; GRP78 ERSR act: -2.1%; Vif-A3G inh: 3.3%; Vif-APOBEC3F blk: 4.6%; FUS yeast rescue: inactive

Results for Cc1ccc2c(c1)Sc1c(ccc3ccccc13)N2 ?
PINK1 expr mod: 2.1%; Abeta rescue: inactive; GRP78 ERSR act: 2.6%; Vif-A3G inh: inconclusive; Vif-APOBEC3F blk: 22.4µM*; FUS yeast rescue: inactive

What do the screens show for `CCC(/C=C1\Sc2ccc(OC)cc2N1CCO)=C\c1sc2ccc(OC)cc2[n+]1CCO`?
PINK1 expr mod: 14.1µM*; Abeta rescue: inactive; GRP78 ERSR act: -6.8%; Vif-A3G inh: 0.0%; Vif-APOBEC3F blk: 3.7%; FUS yeast rescue: inconclusive

Results for COc1cc2nc(N3CCOCC3)nc(NC3CCN(C)CC3)c2cc1OC ?
PINK1 expr mod: 0.1%

What do the screens show for `CC1CC2(CCCC2)Nc2ccc(F)cc21` (stereo not given)?
PINK1 expr mod: 10.2%; Abeta rescue: inactive; GRP78 ERSR act: 0.0%; Vif-A3G inh: -1.6%; Vif-APOBEC3F blk: 1.3%; FUS yeast rescue: inactive

How did COc1cccc(CN2CCC(c3nnc(SCC4CCCO4)n3C)CC2)c1O (stereo not given) do in these assays?
PINK1 expr mod: -0.4%; GRP78 ERSR act: -4.1%

How did O=S(=O)(NCCc1csc(-c2cccnc2)n1)c1cc(F)ccc1F do in these assays?
PINK1 expr mod: 0.2%; Abeta rescue: 14.1µM*; GRP78 ERSR act: 0.3%; Vif-A3G inh: -0.3%; Vif-APOBEC3F blk: -16.2%

What do the screens show for `O=C(CSc1n[nH]c(-c2ccccn2)n1)Nc1ccc(Cl)cc1`?
PINK1 expr mod: -0.3%; Abeta rescue: inactive; GRP78 ERSR act: -4.5%; Vif-A3G inh: -7.1%; Vif-APOBEC3F blk: 7.94µM*; FUS yeast rescue: inactive

How did CCOc1ccc(-c2nc(CSCC(=O)N3CCN(c4ccc(F)cc4)CC3)c(C)o2)cc1 do in these assays?
PINK1 expr mod: 0.7%; Abeta rescue: inactive; GRP78 ERSR act: -3.0%; Vif-A3G inh: 3.6%; Vif-APOBEC3F blk: 3.4%; FUS yeast rescue: inactive

What do the screens show for `Cc1ccc(CNC(=O)c2ccc(N3CCC4(CC3)CC(c3cccc(Br)c3)=NO4)c(NC(=O)c3ccc(Br)cc3)c2)cc1`?
PINK1 expr mod: -0.5%; Abeta rescue: inactive; GRP78 ERSR act: -0.1%; Vif-A3G inh: -3.9%; Vif-APOBEC3F blk: -3.0%; FUS yeast rescue: inactive

How did COc1ccc(NC(=O)CSc2nc3c(oc4ccccc43)c(=O)n2Cc2ccco2)cc1Cl do in these assays?
PINK1 expr mod: 3.0%; Abeta rescue: inactive; GRP78 ERSR act: -2.4%; Vif-A3G inh: inconclusive; Vif-APOBEC3F blk: 8.91µM*; FUS yeast rescue: inactive

What do the screens show for `COc1cc(-c2cc(OC)c3c(C)oc(C)c3c(=O)c2)ccc1OC(=O)c1ccccc1F`?
PINK1 expr mod: -0.6%; Abeta rescue: inactive; GRP78 ERSR act: -2.4%; Vif-A3G inh: -0.1%; Vif-APOBEC3F blk: 6.7%; FUS yeast rescue: inactive

What do the screens show for `Cc1ccc(NC(=O)c2ccccc2NS(=O)(=O)c2ccc(Cl)s2)cc1S(=O)(=O)N1CCOCC1`?
PINK1 expr mod: 39.8µM*; Abeta rescue: inactive; GRP78 ERSR act: -4.1%; Vif-A3G inh: -2.2%; Vif-APOBEC3F blk: -4.9%; FUS yeast rescue: inconclusive
